Screening results deposited in PubChem by National Center for Advancing Translational Sciences (NCATS).
HCV inhibitor = qHTS Assay for Inhibitors of Hepatitis C Virus (HCV). AID 651820, 2012. Huh7.5.1 HCVcc-Cre infection, luciferase reporter, 44 h. 340,000 compounds, 3.4% hits. Potency, µM (titrated, usually from 41.8 µM), most hits filed as inhibitors; active means well fitted inhibition curve with a large enough effect; inconclusive means small, poorly fitted or top-dose-only effect, or another doubt; inactive means no such curve, though single readings can be large or run the other way
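Infectious HCV cell culture screen: compound-treated cells (1,000/well, pre-plated 4 h) are infected with HCVcc-Cre at roughly 0.5 moi and grown 44 h. Infection is quantified by luciferase signal after 15 min substrate incubation at room temperature.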
FMDV inh = High Throughput Screening for Foot and Mouth Disease Virus Antivirals. FMDV antiviral cell-based qHTS. Potency, µM (highest dose often 57.9 µM), most hits filed as inhibitors. 410,000 compounds, 1.2% hits. AID 1159524, 2015; calls by dose curve; tested in HEK293T cells; further: read-out not given here; nearly all actives have a fitted effect of over 45% in size
SARS PLpro yeast = qHTS of Yeast-based Assay for SARS-CoV PLP. S. cerevisiae expressing SARS-CoV PLpro, growth rescue. Potency, µM (series often up to 32.9 µM), usual class: activators. 330,000 compounds, 0.19% hits. AID 485353, 2010; calls by dose curve; further: nearly all actives have a fitted effect of over 55% in size
LASV entry inh = qHTS for Inhibitors of binding or entry into cells for Lassa Virus. 300,000 compounds, 1.2% hits. Lassa virus pseudotype entry inhibition, cell reporter. Potency, µM (series often up to 37.9 µM), most hits filed as inhibitors; calls by dose curve; tested in HEK293 cells; further: nearly all actives have a fitted effect of over 50% in size
HCMV inh = qHTS Assay for inhibitors of the human cytomegalovirus (HCMV); 410,000 compounds, 4.5% hits; HFF cells, HCMV-luciferase reporter, 72 h; stronger effect = lower value; activity change, negative = inhibition, % at 57.5 µM; in the data active means activity change below about -60%; inconclusive means no clear call, values can overlap the other calls; inactive means above about -39%
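After 16 h attachment at 37C, HFF cells received test compound and HCMV-luciferase (1 PFU/cell); reporter luminescence read 72 h later, data normalized against buffer-only and known inhibitor Salinomycin.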
MARV entry inh = qHTS for inhibitors of binding or entry into cells for Marburg Virus. Marburg virus pseudotyped entry inhibition, cell reporter. Potency, µM (highest dose often 37.8 µM), actives largely listed as inhibitors. 300,000 compounds, 1.8% hits; calls by dose curve; tested in HEK293 cells
Each line names hits and unclear results; the compound was inactive in the other large screens. The list is not random: actives were taken first. Their share in the collection is about 8%.

CN(Cc1ccccc1)CC(O)COc1ccc(CNCc2ccc(Cl)s2)cc1 (stereo not drawn)	HCV inhibitor inconclusive, LASV entry inh inconclusive, HCMV inh inconclusive, MARV entry inh 2.5µM
O=C(Nc1nc(-c2cccs2)cs1)c1ccc(S(=O)(=O)N2CCCC2)cc1	HCV inhibitor inconclusive, FMDV inh 10µM, LASV entry inh 21µM, HCMV inh -90, MARV entry inh 12µM
Cn1c(=O)n(Cc2ccccc2)c(=O)c2c1nc1n2CCCN1C1CCCCC1	FMDV inh inconclusive, MARV entry inh inconclusive (no result: SARS PLpro yeast)
CCOC(=O)CN1C(=O)N[C@@H](c2ccccc2)[C@H](C(C)=O)[C@H]1C	HCMV inh -103 (no result: SARS PLpro yeast, LASV entry inh)
CCN(CC)CC1C(=O)N(c2ccc(OC)cc2)C1c1ccccc1 (stereo not drawn)	LASV entry inh inconclusive, MARV entry inh 8.91µM
Cc1ccccc1NC(=O)CN1CCC(C(=O)c2ccc3c(c2)OCCO3)CC1	none
Cc1ccc(NC(=O)Cn2cnc3sc(C(=O)NCCN(C)C)c(C)c3c2=O)cc1Cl	HCV inhibitor 10µM (no result: FMDV inh, LASV entry inh, HCMV inh, MARV entry inh)
COC(=O)[C@@H]1[C@@H](C)N(Cc2ccccc2)C(=O)N[C@H]1c1cccc(C(F)(F)F)c1	HCV inhibitor 2.8µM (no result: LASV entry inh)
[O-]/C(=C(\C(=S)Nc1ccc(SC(F)F)cc1)[n+]1ccccc1)c1cc(Cl)ccc1Cl	HCV inhibitor inconclusive, LASV entry inh inconclusive, HCMV inh -61, MARV entry inh inconclusive
CCN(CC)C(=S)Nc1ccc(Cl)c(Cl)c1	HCV inhibitor inconclusive, SARS PLpro yeast inconclusive, HCMV inh -65.8
CCOc1ccccc1CNc1nc2nc(C)cc(C)n2n1	none (no result: HCV inhibitor, SARS PLpro yeast)
O=C(CCl)N1c2ccccc2CCc2ccccc21	HCMV inh -102 (no result: HCV inhibitor, FMDV inh, LASV entry inh, MARV entry inh)
S=C(NCCc1ccccc1)NCCc1ccccc1	MARV entry inh inconclusive
COc1cccc(NC(=O)CCCOc2cc(=O)n(C)c3ccccc23)c1	none
O=C(CCSCc1cnn(-c2ccccc2)c1-n1cccc1)NCc1ccccc1F	none (no result: HCV inhibitor, SARS PLpro yeast)
CN1CCN(C2=Cc3ccccc3Sc3cc(F)c(F)cc32)CC1	HCV inhibitor 11µM, FMDV inh inconclusive, LASV entry inh inconclusive, MARV entry inh inconclusive
CC(C)NC(=O)[C@@H]1C[C@@H](Sc2ccccn2)CN1C1CCN(C)CC1	none (no result: HCV inhibitor, SARS PLpro yeast, LASV entry inh, HCMV inh, MARV entry inh)
CCc1c(C)sc(NC(=O)c2cc3nc(-c4ccc(OC)cc4)cc(C(F)(F)F)n3n2)c1C(=O)OC	none (no result: HCV inhibitor, SARS PLpro yeast, MARV entry inh)
O=C(NC1CCCCC1)Oc1cc2oc(=O)sc2cc1Cl	FMDV inh 25µM
Cc1ccc(CNC(=O)C(=O)NCC(c2ccc3c(c2)OCO3)N2CCOCC2)cc1 (stereo not drawn)	none (no result: HCV inhibitor, SARS PLpro yeast, MARV entry inh)
CCCNC(=O)c1cnc2sc(N3CCCCCC3)nn2c1=O	none (no result: HCV inhibitor, SARS PLpro yeast, MARV entry inh)
O=C(C1CCC(CNS(=O)(=O)c2cccs2)CC1)N1CCN(c2ccc(F)cc2)CC1 (stereo not drawn)	HCV inhibitor inconclusive, FMDV inh inconclusive, LASV entry inh inconclusive, HCMV inh inconclusive, MARV entry inh 3.2µM
Cc1ccc2nc(Cl)c3cc(C(=O)NCCCN4CCCC4)sc3c2c1	HCV inhibitor 8.9µM, MARV entry inh 10µM
Cc1[nH]c2ccccc2c1/C=N/Nc1ccc([N+](=O)[O-])cc1	HCV inhibitor 2µM
COCCn1c(=O)[nH]c2cc(C(=O)N3CCN(Cc4ccc5c(c4)OCO5)CC3)ccc2c1=O	HCMV inh inconclusive (no result: SARS PLpro yeast)
N#C/C(=C\c1ccc(O)c(O)c1)C(=O)NCCCCc1ccccc1	none (no result: HCV inhibitor, SARS PLpro yeast, LASV entry inh, HCMV inh, MARV entry inh)
COc1ccc2[nH]c3c(c2c1)CCN1C(=O)C(CC(=O)NCc2ccc(OC)c(OC)c2)C[C@H](C(=O)N2CCOCC2)[C@@]31C (stereo partly drawn)	none (no result: LASV entry inh)
CCOc1ccc(-c2cc(C(=O)N/N=C/c3cccnc3)c3ccccc3n2)cc1	LASV entry inh inconclusive, MARV entry inh inconclusive
Cc1ccc(OCCCCn2cnc3ccccc32)c(C)c1	HCV inhibitor inconclusive, SARS PLpro yeast inconclusive, LASV entry inh inconclusive, HCMV inh -98, MARV entry inh inconclusive
Cc1cc(N2CCCC2=O)ccc1S(=O)(=O)NCCOc1ccccc1	HCV inhibitor inconclusive, LASV entry inh inconclusive, HCMV inh -68, MARV entry inh inconclusive
O=C(O[C@H]1CC[C@@]23CCCN2C(=O)CCC[C@H]3[C@H]1Cc1ccccc1)N1CCN(c2ccccc2)CC1	none (no result: HCV inhibitor, FMDV inh, SARS PLpro yeast, LASV entry inh, MARV entry inh)
c1ccc2[nH]c3cc4ncnc4cc3nc2c1	HCMV inh -87
CC[n+]1c(-c2ccccc2)c2cc(N)ccc2c2ccc(N)cc21	HCV inhibitor inconclusive, FMDV inh 40µM, LASV entry inh inconclusive, HCMV inh -100, MARV entry inh inconclusive (no result: SARS PLpro yeast)
CC(=O)c1cccc(NC(=O)c2ccc(N(Cc3ccc(C)cc3)S(C)(=O)=O)cc2)c1	HCV inhibitor 13µM, FMDV inh inconclusive, LASV entry inh inconclusive, MARV entry inh inconclusive
COc1ccc(-c2cc(C(=O)OCC(=O)N3CCCC3)c3ccccc3n2)cc1	HCV inhibitor inconclusive, LASV entry inh inconclusive
S=C(NCCc1ccccc1)Nc1ccccc1Cl	HCMV inh -64
CCOc1ccccc1-c1cc(C(=O)N/N=C/c2cccnc2)c2ccccc2n1	LASV entry inh inconclusive, MARV entry inh 5.62µM (no result: SARS PLpro yeast)
COc1ccc(CCNC(=O)c2ccc3nc(-c4ccco4)c(-c4ccco4)nc3c2)cc1OC	HCV inhibitor 2.8µM, FMDV inh 16µM, LASV entry inh 8.2µM, MARV entry inh 10µM (no result: HCMV inh)
O=C(CCSc1nc(-c2ccco2)cc(C(F)(F)F)n1)Nc1cccc(O)c1	FMDV inh inconclusive (no result: HCV inhibitor, SARS PLpro yeast)
O=C(NCc1ccc(F)cc1)C1CCC(CNS(=O)(=O)c2cccs2)CC1 (stereo not drawn)	none
Cc1ccc2c(c1)N(C(=O)N1CCC(C(=O)NCCc3ccc(Cl)cc3)CC1)CC(C)O2 (stereo not drawn)	none (no result: HCV inhibitor, SARS PLpro yeast, MARV entry inh)
CCOc1ccccc1NC(=O)C1CCCN(S(=O)(=O)c2cccs2)C1 (stereo not drawn)	none (no result: HCV inhibitor, SARS PLpro yeast)
C/C(=N\Nc1nc2ccccc2s1)c1cccs1	LASV entry inh 6.5µM, MARV entry inh inconclusive
